Measurements taken from PubChem BioAssay AID1159580 (chemical genetic matrix, 2015).
The whole screen tested about 5,500 compounds, of which about 2,000 (36%) were called active. Another 18% or so got no clear call; they are omitted. The list shows a part of the results. Unmarked numbers belong to inactive results. Cut-off read from the data, not from the text of the source: active = normalized growth mostly below about 0.91 (no sharp cut-off); inconclusive = no clear call, values can overlap the other calls; inactive = mostly above about 0.92.

Assay: chemical genetic growth profiling, strain panel (AID 1159580);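 note: tested at 20 µM; growth read once vehicle control cultures reached saturation at 30 °C; 1 = growth at the plate median or of vehicle wells; lower values mean less growth of the strain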
Details: S. cerevisiae deletion strains, growth OD
[1] = locus YDL101C, strain DUN1, hits give low values
[2] = locus YHR030C, strain SLT2, hits give low values

Work on `COc1ccc(S(=O)(=O)Nc2ccccc2Oc2ccc(Cl)cc2Cl)cc1OC` yielded a normalized growth (locus YAL013W, strain DEP1, hits give low values) of 1.01, a normalized growth (locus YBR229C, strain ROT2, hits give low values) of 1.01 and a normalized growth (locus YCL061C, strain MRC1, hits give low values) of 1.07. The normalized growth [1] was 1.08, the normalized growth (locus YDL134C, strain PPH21, hits give low values) was 1.01 and the normalized growth (locus YDR150W, strain NUM1, hits give low values) was 0.933. The normalized growth (locus YEL061C, strain CIN8, hits give low values) was 0.999, the normalized growth (locus YGR078C, strain PAC10, hits give low values) was 1.04 and the normalized growth (locus YGR229C, strain SMI1, hits give low values) was 0.995. For the same molecule, the normalized growth [2] was 1.06, the normalized growth (locus YHR087W, strain rtc3, hits give low values) was 0.988 and the normalized growth (locus YJL187C, strain SWE1, hits give low values) was 1. The normalized growth (locus YJR043C, strain POL32, hits give low values) was 1.05, the normalized growth (locus YJR075W, strain HOC1, hits give low values) was 1 and the normalized growth (locus YKL190W, strain CNB1, hits give low values) was 1.01. For the same molecule, the normalized growth (locus YLR039C, strain RIC1, hits give low values) was 1.06, the normalized growth (locus YLR058C, strain SHM2 (second series), hits give low values) was 0.988 and the normalized growth (locus YLR085C, strain ARP6, hits give low values) was 1.08. For the same molecule, the normalized growth (locus YLR262C, strain YPT6, hits give low values) was 0.99, the normalized growth (locus YML094W, strain GIM5, hits give low values) was 1 and the normalized growth (locus YMR219W, strain ESC1, hits give low values) was 1. It also gave a normalized growth (locus YMR263W, strain SAP30, hits give low values) of 0.967, a normalized growth (locus YMR307W, strain GAS1, hits give low values) of 0.986 and a normalized growth (locus YNL128W, strain TEP1, hits give low values) of 1. For the same molecule, the normalized growth (locus YNL153C, strain GIM3, hits give low values) was 1.03, the normalized growth (locus YNL298W, strain CLA4 (second series), hits give low values) was 1.05 and the normalized growth (locus YNL322C, strain KRE1, hits give low values) was 0.988. The normalized growth (locus YNR030W, strain Alg12, hits give low values) was 1.02, the normalized growth (locus YPL055C, strain LGE1, hits give low values) was 0.959 and the normalized growth (locus YPL241C, strain CIN2, hits give low values) was 1.03. The normalized growth (locus YPR135W, strain CTF4, hits give low values) was 1.03.

For `N#Cc1ccc(S(=O)(=O)Nc2ccccc2Oc2ccc(Cl)cc2Cl)cc1`, the normalized growth (locus YAR019C, strain CDC15, hits give low values) was 0.98, the normalized growth (locus YBL105C, strain PKC1, hits give low values) was 0.98 and the normalized growth (locus YBR135W, strain CKS1, hits give low values) was 0.976. For the same molecule, the normalized growth (locus YBR136W, strain MEC1, hits give low values) was 0.985, the normalized growth (locus YBR160W, strain CDC28, hits give low values) was 0.983 and the normalized growth (locus YDL017W, strain CDC7, hits give low values) was 0.979. For the same molecule, the normalized growth (locus YDL028C, strain MPS1, hits give low values) was 0.979, the normalized growth [1] was 0.986 and the normalized growth (locus YDL108W, strain KIN28, hits give low values) was 0.973. The normalized growth (locus YDL132W, strain cdc53, hits give low values) was 0.979, the normalized growth (locus YDL214C, strain PRR2, hits give low values) was 0.968 and the normalized growth (locus YDR052C, strain DBF4, hits give low values) was 0.979. For the same molecule, the normalized growth (locus YDR054C, strain cdc34, hits give low values) was 0.974, the normalized growth (locus YDR226W, strain ADK1, hits give low values) was 0.969 and the normalized growth (locus YDR477W, strain SNF1, hits give low values) was 0.935. It also gave a normalized growth (locus YER123W, strain YCK3, hits give low values) of 0.948, a normalized growth (locus YER133W, strain GLC7, hits give low values) of 0.928 and a normalized growth (locus YFL009W, strain cdc4, hits give low values) of 0.987. The normalized growth (locus YFL029C, strain CAK1, hits give low values) was 0.979, the normalized growth (locus YFR003C, strain YPI1, hits give low values) was 0.974 and the normalized growth (locus YFR019W, strain FAB1, hits give low values) was 0.955. For the same molecule, the normalized growth (locus YFR028C, strain CDC14, hits give low values) was 0.98, the normalized growth (locus YGR040W, strain KSS1, hits give low values) was 0.945 and the normalized growth (locus YGR052W, strain FMP48, hits give low values) was 0.985. The normalized growth (locus YGR092W, strain DBF2, hits give low values) was 0.879, the normalized growth [2] was 0.88 and the normalized growth (locus YHR079C, strain IRE1, hits give low values) was 0.931. The normalized growth (locus YHR082C, strain KSP1, hits give low values) was 1.07, the normalized growth (locus YHR205W, strain SCH9, hits give low values) was 0.936 and the normalized growth (locus YIL147C, strain SLN1, hits give low values) was 0.986. The normalized growth (locus YJL095W, strain BCK1, hits give low values) was 0.905, the normalized growth (locus YJL128C, strain PBS2, hits give low values) was 0.961 and the normalized growth (locus YJL157C, strain FAR1, hits give low values) was 0.947. For the same molecule, the normalized growth (locus YJR016C, strain ILV3, hits give low values) was 0.97, the normalized growth (locus YJR066W, strain TOR1 (second series), hits give low values) was 0.9 and the normalized growth (locus YJR066W, strain TOR1, hits give low values) was 1.04. For the same molecule, the normalized growth (locus YKL048C, strain ELM1, hits give low values) was 0.959, the normalized growth (locus YKL067W, strain YNK1, hits give low values) was 0.973 and the normalized growth (locus YKL101W, strain HSL1, hits give low values) was 0.957. The normalized growth (locus YKL193C, strain SDS22, hits give low values) was 0.978, the normalized growth (locus YKL203C, strain TOR2, hits give low values) was 1.02 and the normalized growth (locus YLR113W, strain HOG1, hits give low values) was 0.836 (active). For the same molecule, the normalized growth (locus YLR133W, strain CKI1, hits give low values) was 0.972, the normalized growth (locus YLR403W, strain SFP1, hits give low values) was 0.912 and the normalized growth (locus YML070W, strain DAK1, hits give low values) was 0.94. It also gave a normalized growth (locus YMR001C, strain CDC5, hits give low values) of 0.982, a normalized growth (locus YMR205C, strain PFK2 (second series), hits give low values) of 0.972 and a normalized growth (locus YMR277W, strain FCP1, hits give low values) of 0.973. The normalized growth (locus YNL006W, strain LST8, hits give low values) was 0.977, the normalized growth (locus YNL020C, strain ARK1, hits give low values) was 0.965 and the normalized growth (locus YNL161W, strain CBK1, hits give low values) was 0.982. It also gave a normalized growth (locus YNL183C, strain NPR1, hits give low values) of 1.08, a normalized growth (locus YNL207W, strain RIO2, hits give low values) of 0.979 and a normalized growth (locus YNL222W, strain SSU72, hits give low values) of 0.978. The normalized growth (locus YNL307C, strain MCK1 (second series), hits give low values) was 0.965, the normalized growth (locus YOL078W, strain AVO1, hits give low values) was 0.971 and the normalized growth (locus YOL136C, strain PFK27, hits give low values) was 0.967. The normalized growth (locus YOR061W, strain CKA2, hits give low values) was 0.872, the normalized growth (locus YOR119C, strain RIO1, hits give low values) was 1.01 and the normalized growth (locus YOR231W, strain MKK1, hits give low values) was 1.01. For the same molecule, the normalized growth (locus YOR329C, strain SCD5, hits give low values) was 0.982, the normalized growth (locus YPL031C, strain PHO85, hits give low values) was 0.926 and the normalized growth (locus YPL153C, strain RAD53, hits give low values) was 0.945. For the same molecule, the normalized growth (locus YPL204W, strain HRR25, hits give low values) was 0.949, the normalized growth (locus YPL209C, strain IPL1, hits give low values) was 0.983 and the normalized growth (locus YPL256C, strain CLN2, hits give low values) was 0.967. The normalized growth (locus YPR025C, strain CCL1, hits give low values) was 0.976, the normalized growth (locus YPR106W, strain ISR1, hits give low values) was 0.96 and the normalized growth (locus YPR111W, strain DBF20, hits give low values) was 0.963. It also gave a normalized growth (strain NNK1, hits give low values) of 0.981 and a normalized growth (strain TSCII, hits give low values) of 0.99.
